# Many of the other results were omitted from the sample, so the strongest signals are more common in it than they were.
# B1: Awp1 (Candida glabrata) (protein)
# chain: MSLITIFAFLIKATLVLSLDILTPTTLTGDQTFNEDVSVVSSLTLNDGSQYLFNNLLQIAPSSASVTANALAAVSVFTFSLPPSSSLSNSGTLIISNSNTGPSTEQHIVITPNVMANTGTITLSLAHTNTDSSSTLIIDPVTFYNTGTINYESIGSETNDPSLTGNILSIGSSGRTLQNLGTINLNAANSYYLLGTITENSGSINVQKGFLYVNALDFIGNTINLSTTTALAFISPVSQVVRVRGVFFGNIIASVGSSGTFSYNTQTGILTVTTNGVYSYDIGCGYNPALMSGQQETLSFQGNPYDTFLVLVNQPIPSDLTCAAVSSSITPSSSVEPSSSVVPSSSVEPSSSVEPSSSVEPSSSVEPSSSVEPSSSVEPSSSVEPSSSVEPSSSVEPSSSVEPSSSVEPSSSVEPSSSVEPSSSVEPSSSVEPSSSVEPSSSVEPSSSVEPSSSVEPSSLIVPSSSVEPSSSVLPSSSVVPSSSVEPSTPPIPSSSVEPSSSVVPSSPAVPSSSVEPSTPPIPSSSVVSASVFDTSSTLPSSPSVPPSSVSPSTISTPSSSAAPSSFCPTCVSSGTPPAPSSSAIVPTSSAGGGNGGDNREPGAAGQPGAAGQPGAAGQPGAAGQPGAAGQPGAAGQPGAAGQPGAAGQPGAAGQPGAAGQPGAGFGVGSEQPTPGAGAGSGSADGNQSGTGSGTGNGQQGSGQAGSGQAGSGQEGSGQAGSGQAGSGQAGSGQAGSGQAGLDNTASGQSEGGQASAMDGDQSGRDGQSNSGSLLQPNAQQGTGSGTGSDIGADQASGESPGQIGDAQPGSGTDQSSGRHSLAAEARTSQSHSLAADARTRSTTRQTSVIAPDTAPGTASGTAPGTAPGTAVVTTFHGCGTVNHKGMINILLALALLVLL
# Legend:
# Experiment in all cases: glycan array binding signal (z-score within array); higher = stronger binding
# Settings in all cases: glycan notation: IUPAC condensed, linker removed
# [1] = biological target: Gal(b1-4)GlcNAc(b1-3)[Gal(b1-4)GlcNAc(b1-6)]Gal(b1-4)GlcNAc
# Procedure, shortened: (§1)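 Arrays were curated from the Consortium for Functional Glycomics database, 3228 in total, and kept only where the protein sequence was available. Binding is expressed as a within-array Z-score. This score was averaged across arrays of the same protein sequence at different concentrations or buffers and across linkers, and negative values can be read as non-binding.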
# [2] = biological target: Gal(b1-4)GlcNAc(b1-6)Gal(b1-4)GlcNAc
# Procedure, shortened: as §1
# [3] = biological target: GalNAc(b1-4)GlcNAc(b1-3)GalNAc(b1-4)GlcNAc
# Procedure, shortened: as §1
# [4] = biological target: GalNAc(b1-6)GalNAc
# Procedure, shortened: as §1
# [5] = biological target: GalNAc4S6S(b1-4)GlcNAc
# Procedure, shortened: as §1
# [6] = biological target: GlcA3S(b1-3)Gal(b1-4)GlcNAc(b1-2)Man
# Procedure, shortened: as §1
# [7] = biological target: GlcNAc(b1-2)[GlcNAc(b1-4)]Man(a1-3)[GlcNAc(b1-4)][GlcNAc(b1-2)Man(a1-6)]Man(b1-4)GlcNAc(b1-4)GlcNAc
# Procedure, shortened: as §1
# [8] = biological target: GlcNAc(b1-2)[GlcNAc(b1-6)]Man(a1-6)[GlcNAc(b1-2)Man(a1-3)]Man(b1-4)GlcNAc(b1-4)[Fuc(a1-6)]GlcNAc
# Procedure, shortened: as §1
# [9] = biological target: GlcNAc(b1-2)[GlcNAc(b1-6)]Man(a1-6)[GlcNAc(b1-4)][GlcNAc(b1-2)Man(a1-3)]Man(b1-4)GlcNAc(b1-4)GlcNAc
# Procedure, shortened: as §1
# [10] = biological target: GlcNAc(b1-3)Gal(b1-3)GalNAc
# Procedure, shortened: as §1
# [11] = biological target: GlcNAc(b1-3)Gal(b1-4)GlcNAc(b1-3)Gal(b1-4)GlcNAc(b1-2)Man(a1-3)[GlcNAc(b1-3)Gal(b1-4)GlcNAc(b1-3)Gal(b1-4)GlcNAc(b1-2)Man(a1-6)]Man(b1-4)GlcNAc(b1-4)GlcNAc
# Procedure, shortened: as §1
# [12] = biological target: GlcNAc(b1-3)Gal(b1-4)GlcNAc(b1-3)Gal(b1-4)GlcNAc(b1-3)Gal(b1-4)GlcNAc(b1-2)[GlcNAc(b1-3)Gal(b1-4)GlcNAc(b1-3)Gal(b1-4)GlcNAc(b1-3)Gal(b1-4)GlcNAc(b1-6)]Man(a1-6)[GlcNAc(b1-3)Gal(b1-4)GlcNAc(b1-3)Gal(b1-4)GlcNAc(b1-3)Gal(b1-4)GlcNAc(b1-2)Man(a1-3)]Man(b1-4)GlcNAc(b1-4)[Fuc(a1-6)]GlcNAc
# Procedure, shortened: as §1
# [13] = biological target: GlcNAc(b1-4)Gal(b1-4)GlcNAc
# Procedure, shortened: as §1
# [14] = biological target: Kdn(a2-3)Gal(b1-3)GalNAc
# Procedure, shortened: as §1
# [15] = biological target: Kdn(a2-3)Gal(b1-4)[Fuc(a1-3)]GlcNAc
# Procedure, shortened: as §1
# [16] = biological target: Man(a1-2)Man(a1-2)Man(a1-3)Man
# Procedure, shortened: as §1
# [17] = biological target: MurNAc(b1-4)GlcNAc
# Procedure, shortened: as §1
# [18] = biological target: Neu5Ac(a2-3)Gal(b1-3)GlcNAc(b1-6)GalNAc
# Procedure, shortened: as §1
# [19] = biological target: Neu5Ac(a2-3)Gal(b1-3)]Neu5Ac(a2-3)Gal(b1-4)]GlcNAc
# Procedure, shortened: as §1
# [20] = biological target: Neu5Ac(a2-3)Gal(b1-4)GlcNAc
# Procedure, shortened: as §1
# [21] = biological target: Neu5Ac(a2-3)Gal(b1-4)GlcNAc(b1-2)Man(a1-3)[GlcNAc(b1-4)][Neu5Ac(a2-3)Gal(b1-4)GlcNAc(b1-2)Man(a1-6)]Man(b1-4)GlcNAc(b1-4)GlcNAc
# Procedure, shortened: as §1
# [22] = biological target: Neu5Ac(a2-3)Gal(b1-4)GlcNAc(b1-3)Gal
# Procedure, shortened: as §1
# [23] = biological target: Neu5Ac(a2-3)Gal(b1-4)GlcNAc(b1-3)Gal(b1-4)GlcNAc(b1-3)Gal(b1-4)GlcNAc(b1-2)Man(a1-3)[Neu5Ac(a2-3)Gal(b1-4)GlcNAc(b1-3)Gal(b1-4)GlcNAc(b1-3)Gal(b1-4)GlcNAc(b1-2)Man(a1-6)]GalNAc
# Procedure, shortened: as §1
# [24] = biological target: Neu5Ac(a2-3)Gal(b1-4)GlcNAc(b1-3)Gal(b1-4)GlcNAc(b1-3)[Neu5Ac(a2-3)Gal(b1-4)GlcNAc(b1-3)Gal(b1-4)GlcNAc(b1-6)]GalNAc
# Procedure, shortened: as §1
# [25] = biological target: Neu5Ac(a2-3)Gal(b1-4)[Fuc(a1-3)]GlcNAc(b1-2)Man
# Procedure, shortened: as §1
# [26] = biological target: Neu5Ac(a2-3)Gal(b1-4)[Fuc(a1-3)]GlcNAc(b1-3)Gal
# Procedure, shortened: as §1
# [27] = biological target: Neu5Ac(a2-3)Gal(b1-4)[Fuc(a1-3)]GlcNAc(b1-3)Gal(b1-4)[Fuc(a1-3)]GlcNAc(b1-3)Gal(b1-4)[Fuc(a1-3)]GlcNAc
# Procedure, shortened: as §1
# [28] = biological target: Neu5Ac(a2-3)Gal(b1-4)[Fuc(a1-3)]GlcNAc(b1-6)[Gal(b1-3)]GalNAc
# Procedure, shortened: as §1
# [29] = biological target: Neu5Ac(a2-3)[GalNAc(b1-4)]Gal(b1-4)GlcNAc
# Procedure, shortened: as §1
# [30] = biological target: Neu5Ac(a2-6)Gal(b1-4)Glc
# Procedure, shortened: as §1
# [31] = biological target: Neu5Ac(a2-8)Neu5Ac(a2-3)Gal(b1-4)Glc
# Procedure, shortened: as §1
# [32] = biological target: Neu5Ac(a2-8)Neu5Ac(a2-3)Gal(b1-4)GlcNAc
# Procedure, shortened: as §1
# [33] = biological target: Neu5Ac(a2-8)Neu5Ac(a2-8)Neu5Ac(a2-8)Neu5Ac(a2-3)[GalNAc(b1-4)]Gal(b1-4)Glc
# Procedure, shortened: as §1
binder,measurement,setting,value
B1,glycan array binding signal (z-score),[1],-0.342
same,glycan array binding signal (z-score),[2],-0.366
same,glycan array binding signal (z-score),[3],1.95
same,glycan array binding signal (z-score),[4],2.29
same,glycan array binding signal (z-score),[5],1.51
same,glycan array binding signal (z-score),[6],0.488
same,glycan array binding signal (z-score),[7],0.047
same,glycan array binding signal (z-score),[8],-0.571
same,glycan array binding signal (z-score),[9],-1
same,glycan array binding signal (z-score),[10],2.02
same,glycan array binding signal (z-score),[11],-0.505
same,glycan array binding signal (z-score),[12],2.24
same,glycan array binding signal (z-score),[13],1.07
same,glycan array binding signal (z-score),[14],-1.24
same,glycan array binding signal (z-score),[15],-0.924
same,glycan array binding signal (z-score),[16],-0.346
same,glycan array binding signal (z-score),[17],-1.87
same,glycan array binding signal (z-score),[18],0.214
same,glycan array binding signal (z-score),[19],0.442
same,glycan array binding signal (z-score),[20],0.13
same,glycan array binding signal (z-score),[21],0.483
same,glycan array binding signal (z-score),[22],0.691
same,glycan array binding signal (z-score),[23],1.61
same,glycan array binding signal (z-score),[24],-0.297
same,glycan array binding signal (z-score),[25],-0.217
same,glycan array binding signal (z-score),[26],0.412
same,glycan array binding signal (z-score),[27],-0.603
same,glycan array binding signal (z-score),[28],-0.493
same,glycan array binding signal (z-score),[29],-0.217
same,glycan array binding signal (z-score),[30],-1.39
same,glycan array binding signal (z-score),[31],0.225
same,glycan array binding signal (z-score),[32],-0.772
same,glycan array binding signal (z-score),[33],-1.71

# Reference: the supplement of paper PMC8728848
